Screening results deposited in PubChem by several laboratories.
phage Ecoli inh – growth loss of phage-infected E. coli, primary screen, RecBCD inhibitor project, absorbance, with phage, HTS; inhibition, % at 11.9 µM; 0.26% of 360,000 active; in the data active means inhibition above about 11%
Tat export inh – E. coli Tat export inhibitors, primary screen, MC4100, TorA-mCherry reporter, fluorescence, single point. AID 488895, 2010. 0.036% of 340,000 active. inhibition, % at 10 µM;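 active means mean replicate inhibition at least 50% and at least half of replicates individually reaching 50%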;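 further: exported cargo escapes ClpAP degradation while cytoplasmic cargo is degraded and loses fluorescence; 0% = median of neutral control wells and 100% = median of NaSCN control wells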
E coli growth-1 – E. coli growth inhibition, primary screen, OD600 | OD600 absorbance (no concentration beside the values) | 0.21% of 330,000 active | AID 1053175, 2014 | Escherichia coli growth, 23 h; stronger effect = lower value;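 active means OD600 absorbance below the run mean of sample wells minus 3.6 SD, in any replicate, cut at about 0.56 in these data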
E coli growth-2 – E. coli V3065 growth inhibition, primary screen, counter-screen for AddAB inhibitor project, absorbance, OD600 | 18 h | inhibition, % at 11.9 µM | 0.27% of 330,000 active | AID 449728, 2010;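 active means inhibition above the campaign's mean inhibition across all tested compounds plus 3 SD, cut at about 9.9% in these data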;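 further: uninfected addAB+ strain grown without phage in ampicillin broth; 0% = DMSO wells and 100% = ciprofloxacin 0.95 µg/ml wells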
AddAB inh – growth inhibition of E. coli expressing H. pylori AddAB, primary screen, AddAB inhibitor project, absorbance | inhibition, % at 11.9 µM | 0.29% of 330,000 active; in the data active means inhibition above about 12%;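 further: 0% = vehicle wells of infected cells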
AddAB confirm – growth loss of phage-infected E. coli expressing H. pylori AddAB, confirmation, AddAB inhibitor project, absorbance, E. coli V3065, T4 phage, triplicate; shares compounds with AddAB inh; OD; T4 phage with gene 2 nonsense mutations; inhibition, % at 11.9 µM; 64% of 880 active; AID 488942, 2010;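 active means mean inhibition above a set limit taken from the earlier primary screen, cut at about 13% in these data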;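 further: higher means less bacterial growth since AddAB block lets phage replicate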
RecBCD counter – growth loss of RecBCD+ E. coli with mutant T4 phage, counter-screen for AddAB inhibitor project, absorbance, V66 E. coli; AID 488955, 2010; 73% of 880 active; inhibition, % at 11.9 µM; OD growth; shares compounds with AddAB inh;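 active means mean inhibition above the mean of solvent-only control wells plus 3 SD, cut at about 4% in these data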;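 further: optical density read after an 18 h incubation at 37 °C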
Bact viability – bacterial viability inhibition counter-screen, confirmation, counter-screen for AddAB inhibitor project, absorbance | 35% of 880 active | inhibition, % at 11.9 µM | shares compounds with AddAB inh | absorbance (AddAB counterscreen); in the data active means inhibition above about 25%
RecBCD conf – growth loss of phage-infected RecBCD+ E. coli, confirmation, RecBCD inhibitor project, absorbance, E. coli V66, T4 gene 2 phage; shares compounds with phage Ecoli inh; E. coli V66 + T4 2- phage, growth OD; 45% of 890 active; inhibition, % at 11.9 µM;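 active means mean inhibition over triplicates exceeding the hit threshold derived in the original primary screen, cut at about 11% in these data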
Ecoli viability – E. coli viability inhibition, counter-screen for RecBCD inhibitor project, absorbance, high throughput | absorbance (OD) growth | shares compounds with phage Ecoli inh | inhibition, % at 11.9 µM | 29% of 890 active; in the data active means inhibition above about 20%;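 further: E. coli strain V66 grown with compound alone and no phage infection; 0% = bacteria with DMSO vehicle only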
AddAB counter – growth loss of phage-infected AddAB-carrying E. coli, confirmation, counter-screen for RecBCD inhibitor project, absorbance, E. coli V3065, T4 phage | E. coli expressing H. pylori AddAB + T4 phage, OD growth; gene 2 mutant T4, recBCD-deleted host | inhibition, % at 11.9 µM | shares compounds with phage Ecoli inh | 45% of 890 active;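 active means mean inhibition above the solvent-only control wells' mean plus 3 SD, cut at about 22% in these data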;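 further: higher means less bacterial growth from phage killing when AddAB is blocked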
* hit, by the source's call; · = not tested or not shown. In the library only some 0.5% were active in any assay of this set; here they are far more common.

SMILES	phage Ecoli inh	Tat export inh	E coli growth-1	E coli growth-2	AddAB inh	AddAB confirm	RecBCD counter	Bact viability	RecBCD conf	Ecoli viability	AddAB counter
CNc1nc2ccccc2n1N=Cc1cccc(OC)c1OC	·	·	0.749	·	·	·	·	·	·	·	·
Cc1cc2ncn(/N=C/c3ccc([N+](=O)[O-])o3)c2cc1C	13.6*	3.2	·	31.5*	85.8*	99.3*	11.6*	46.4*	5.3	7.5	57.4*
Cc1cc(C)c2c(N=NN(C)C)[nH]nc2n1	13.6*	1.9	0.578	77.9*	39.1*	97.4*	8.6*	53.7*	12.0*	12.3	70.3*
Nc1nc(=S)c2[nH]cnc2[nH]1	66.4*	-25.9	·	77.0*	92.2*	90.8*	60.5*	73.9*	56.7*	66.8*	84.2*
CCOC(=O)c1ccc(-c2ccc(C3Nc4ccccc4C(=O)N3O)o2)cc1 (stereo unspecified)	24.4*	0.6	0.635	22.1*	21.2*	20.4*	20.9*	17.8	15.9*	17.7	14.4
Oc1c(C(c2ccccc2Cl)N2CCCC2)ccc2cccnc12 (stereo unspecified)	15.6*	10.3	0.376*	24.1*	24.9*	12.9*	12.4*	1.5	3.8	5.8	16.4
CCCC(=O)NC(c1ccccc1)c1ccc2cccnc2c1O (stereo unspecified)	20.5*	4.1	·	31.8*	23.6*	25.5*	24.7*	21.0	18.1*	23.9*	29.4*
Cc1nnc(SCc2cc(=O)[nH]c(N=C(N)Nc3ccccc3)n2)s1	·	·	0.695	·	·	·	·	·	·	·	·
CCOC(=O)[C@@H]1[C@H]2COc3cc(OC)ccc3[C@H]2N2C(=O)N(c3ccc(C(F)(F)F)cc3)C(=O)[C@]12C	15.2*	-6.7	·	9.1	14.1*	2.0	8.4*	1.0	6.7	8.7	11.0
COc1ccc(N(CC(=O)NN=Cc2ccc(N(C)C)cc2)S(=O)(=O)c2ccccc2)cc1	·	·	0.675	·	·	·	·	·	·	·	·
Cc1ccc(S(=O)(=O)Nc2cccnc2Oc2ccc(Cl)cc2)cc1	-1.1	2.0	0.682	2.4	2.5	·	·	·	·	·	·
CC(C)(C=NNC(=O)CSCc1ccccc1Cl)CCC#N	·	·	0.699	·	·	·	·	·	·	·	·
NC(=O)CC(N)c1cn(C(CC(N)=O)C(=O)N2CCNCC2)nn1 (stereo unspecified)	·	·	0.694	·	·	·	·	·	·	·	·
O=C(CCCN1C(=O)S/C(=C\c2ccccc2)C1=O)NNC(=O)c1ccccc1O	10.3	-5.4	·	5.1	9.1	·	·	·	·	·	·
CC(=O)Nc1ccc(C=NNS(=O)(=O)c2cc(C)ccc2C)cc1	·	·	0.706	·	·	·	·	·	·	·	·
CCCNC(=O)c1ccc2c(=O)c(O)c(-c3ccc(Cl)c([N+](=O)[O-])c3)[nH]c2c1	16.1*	1.9	·	11.3*	13.7*	11.4	12.9*	11.9	9.5	11.7	13.8
COc1c(N2C[C@@H]3CCCN[C@@H]3C2)c(F)cc2c(=O)c(C(=O)O)cn(C3CC3)c12	98.2*	106.0*	·	101.9*	100.3*	101.9*	101.9*	101.8*	102.6*	104.6*	103.8*
Cc1nc2ccccc2c(=O)n1/N=C/c1ccc([N+](=O)[O-])o1	·	·	·	7.9	8.9	·	·	·	·	·	·
CCCCOC(=O)c1ccc(NC(=S)N2CCN(c3ncc4c(=O)c(C(=O)O)cn(CC)c4n3)CC2)cc1	3.4	1.7	0.65	4.5	3.2	·	·	·	·	·	·
O=C(CNc1ccccc1)N/N=C/c1ccc([N+](=O)[O-])o1	11.6*	2.9	·	15.7*	16.7*	83.7*	12.5*	27.8*	10.4	9.0	58.8*
CCC(=O)Nc1ccc2nc(C)n(CC(=O)Nc3ccccc3)c(=O)c2c1	3.7	0.3	0.688	-4.0	-1.3	·	·	·	·	·	·
C[C@H]1O[C@@H](n2cc(F)c(=O)[nH]c2=O)[C@H](O)[C@@H]1O	32.3*	6.4	·	42.3*	36.1*	41.5*	25.1*	38.3*	46.6*	30.8*	52.9*
N#Cc1ccc(NC(=O)Nc2ccc(Cl)cc2)cc1	13.0*	6.1	0.495*	15.2*	16.3*	15.8*	18.1*	15.9	14.2*	16.8	20.1
COc1c(N2CCN(C(=S)NCc3ccccc3)C(C)C2)c(F)cc2c(=O)c(C(=O)O)cn(C3CC3)c12 (stereo unspecified)	96.9*	33.4	0.0785*	104.1*	101.9*	100.8*	99.1*	100.5*	103.1*	104.5*	104.7*
Fc1ccc(NC(=S)NCc2ccccc2Cl)cc1	12.1*	-9.9	0.66	12.7*	14.1*	35.8*	24.8*	34.9*	17.5*	24.3*	38.1*
SMILES	phage Ecoli inh	Tat export inh	E coli growth-1	E coli growth-2	AddAB inh	AddAB confirm	RecBCD counter	Bact viability	RecBCD conf	Ecoli viability	AddAB counter
CCC(=O)NC(c1ccco1)c1cc(Cl)c2cccnc2c1O (stereo unspecified)	12.6*	4.0	0.712	15.4*	16.1*	5.0	11.0*	0.9	2.5	4.4	17.5
COC(=O)C1=C(C(=O)OC)C2N(C)c3ccccc3[C@@]23CC(CO)N(C(=O)C2CCC2)C3=N1 (stereo partly specified)	·	·	0.675	·	·	·	·	·	·	·	·
CN1CCN(C(=O)C2=CC(c3coc4ccccc4c3=O)CC(OCc3ccc(CO)cc3)O2)CC1 (stereo unspecified)	·	·	0.721	·	·	·	·	·	·	·	·
c1ccc(-c2nnc(-c3ccccn3)nc2NC2CCCCC2)cc1	14.4*	-10.4	0.411*	18.0*	15.7*	20.5*	14.9*	13.8	6.4	6.3	18.4
Cc1ccc(C(=O)N/N=C/c2ccc(-c3ccccc3[N+](=O)[O-])o2)cn1	1.4	-3.5	·	-0.9	0.7	·	·	·	·	·	·
CC[C@H]1OC(=O)[C@H](C)[C@@H](O[C@H]2C[C@@](C)(OC)[C@@H](O)[C@H](C)O2)[C@H](C)[C@@H](O[C@@H]2O[C@H](C)C[C@H](N(C)C)[C@H]2O)[C@](C)(OC)C[C@@H](C)C(=O)[C@H](C)[C@@H](O)[C@]1(C)O	14.5*	58.4*	·	17.2*	21.6*	52.0*	25.0*	27.8*	29.2*	30.1*	40.4*
O=C(NCCc1ccc(F)cc1)Nc1ccc([N+](=O)[O-])cc1	7.3	0.4	0.553	·	·	·	·	·	·	·	·
Nc1nc(F)nc2c1ncn2[C@@H]1O[C@H](CO)[C@@H](O)[C@H]1O	68.2*	-1.1	·	74.5*	75.2*	73.6*	64.0*	76.8*	70.2*	63.1*	77.8*
COc1ccc(C2C3C(=O)N(C(C)(C)C)C(=O)C3[C@]3(CC(C)C)C(=O)N(c4cccc(F)c4)C(=O)N23)cc1 (stereo partly specified)	·	·	0.681	·	·	·	·	·	·	·	·
